Records with an inconclusive call do not appear. Calls of active or inactive are those of the source. Unless noted, the call rests on the fitted dose curve; in most records, active means well fitted curve in the direction sought with a large enough effect; inconclusive means small, poorly fitted or top-dose-only effect, or another doubt; inactive means no such curve, though single readings can be large; an effect the other way counts as inactive or inconclusive.
Key:
[1] = target: ATP-dependent 6-phosphofructokinase (Trypanosoma brucei brucei) (UniProt O15648); assay: qHTS Assay to Find Inhibitors of T. brucei phosphofructokinase: hit validation (AID 492961);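 further: luminescence reports ADP formed as PFK phosphorylates fructose-6-phosphate with ATP; on the % scale 0 is the no-effect control and ±100 the full control effect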
Procedure, shortened: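 Inhibition of parasite PFK is measured as reduced ADP formation, quantified via luciferase after ATP depletion. Assay used 0.1 mM ATP, 0.5 mM F6P, 1.25 nM enzyme, 45 min incubation.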

[2] = target: Ubiquitin carboxyl-terminal hydrolase 1 (Homo sapiens) (UniProt O94782); assay: Inhibitors of USP1/UAF1: Pilot qHTS (AID 504865);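 further: rhodamine fluorescence freed from ubiquitin-rhodamine substrate followed over time; top concentration of the series differs between compounds; on the % scale 0 is the no-effect control and ±100 the full control effect; nearly all actives have a fitted effect of over 35% in size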
Procedure, shortened: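 1nM USP1/UAF1 + cpd, 15 min RT; start w/ Ub-Rho 150nM final; kinetic FL 480/540 nm, 6 reads q60 s. Buffer 50mM HEPES pH 7.8, 0.5mM EDTA, 1mM TCEP, 0.01% Tween-20, 0.1 mg/ml BSA.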

[3] = target: Luciferin 4-monooxygenase (Photinus pyralis) (UniProt P08659); assay: Biochemical firefly luciferase enzyme assay for NPC (AID 624030);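 further: purified P. pyralis luciferase at 10 nM with luciferin and ATP substrate; 0% = DMSO and -100% = full luciferase inhibition by PTC124 control; nearly all actives have a fitted effect of over 70% in size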
Procedure, shortened: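 Purified P. pyralis luciferase at 10 nM in 50 mM Tris Acetate (final), luminescence read within 5 minutes of enzyme addition to compounds. Activity normalised to PTC124 versus DMSO; concentration-response curves classed by r2, magnitude and activity.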

[4] = S16 Schwann cell viability assay (CellTiter-Glo assay) (AID 624031);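 further: cellular ATP luminescence as a viability measure; plate controls were DMSO-treated cells for no effect and cell-free wells for full effect; nearly all actives have a fitted effect of over 70% in size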
Procedure, shortened: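 Luminescent ATP read-out (CellTiter-Glo) after 24 h compound exposure of native S16 rat Schwann cells at 37 °C. Signals were normalized between cell-free wells and DMSO-treated cells, set as 0% activity.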

[5] = S16 Schwann cell PMP22 intronic element firefly luciferase assay (AID 624032);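 further: plate controls were DMSO for no effect and PTC124 positive control mean for full effect; nearly all actives have a fitted effect of over 30% in size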
Procedure, shortened: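 Rat S16 Schwann cells stably carrying firefly luciferase driven by a PMP22 intronic element, in 10% FBS, treated 24 h at 37 C. ONE-Glo luminescence normalized to PTC124 control and DMSO (0%); curves classed by r2, magnitude and activity.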

[6] = S16 Schwann cell PMP22 intronic element beta-lactamase assay (AID 624044; calls by dose curve;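 further: 0% = DMSO and -100% = potassium clavulanate positive control; nearly all actives have a fitted effect of over 15% in size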); details: S16 rat Schwann cells, PMP22 element beta-lactamase FRET, 24 h; ratio activity, negative = inhibition: at 38.3 µM (top of the series)
Procedure, shortened: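 Rat S16 Schwann cells with beta-Lac driven by a PMP22 intronic element, compound-treated 24 h at 37 °C. LiveBLAzer FRET B/G read: 460 nm normalized to potassium clavulanate vs DMSO; 535 nm FRET as viability; concentration-effect curves classified.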

[7] = qHTS profiling for inhibitors of Plasmodium falciparum proliferation (AID 504749);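 further: 0% = DMSO vehicle and full inhibition = artemisinin control; nearly all actives have a fitted effect of over 60% in size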; details: P. falciparum in erythrocytes, SYBR Green DNA, 72 h, at 28.7 µM (top of the series)
Procedure, shortened: (§1)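 Readout was DNA-dye fluorescence from lysed cultures, ex 485/em 535 nm. Parasitized red cells had grown 72 h with compound; data scaled between 0.29 uM artemisinin and DMSO wells and corrected using vehicle-only plates.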

3D7 = assay: as above; details: P. falciparum in erythrocytes, SYBR Green DNA, 72 h; series mostly up to 28.7 µM
Procedure, shortened: as §1

7G8 = assay: as above; details: P. falciparum in erythrocytes, SYBR Green DNA, 72 h; series mostly up to 28.7 µM
Procedure, shortened: as §1

AA1029 = assay: as above; details: P. falciparum in erythrocytes, SYBR Green DNA, 72 h; series mostly up to 28.7 µM
Procedure, shortened: as §1

AS120 = assay: as above; details: P. falciparum in erythrocytes, SYBR Green DNA, 72 h; series mostly up to 28.7 µM
Procedure, shortened: as §1

ATS189 = assay: as above; details: P. falciparum in erythrocytes, SYBR Green DNA, 72 h; series mostly up to 28.7 µM
Procedure, shortened: as §1

ATS95 = assay: as above; details: P. falciparum in erythrocytes, SYBR Green DNA, 72 h; series mostly up to 28.7 µM
Procedure, shortened: as §1

C2A = assay: as above; details: P. falciparum in erythrocytes, SYBR Green DNA, 72 h; series mostly up to 28.7 µM
Procedure, shortened: as §1

CP185 = assay: as above; details: P. falciparum in erythrocytes, SYBR Green DNA, 72 h; series mostly up to 28.7 µM
Procedure, shortened: as §1

CP191 = assay: as above; details: P. falciparum in erythrocytes, SYBR Green DNA, 72 h; series mostly up to 28.7 µM
Procedure, shortened: as §1

CP192 = assay: as above; details: P. falciparum in erythrocytes, SYBR Green DNA, 72 h; series mostly up to 28.7 µM
Procedure, shortened: as §1

CP194 = assay: as above; details: P. falciparum in erythrocytes, SYBR Green DNA, 72 h; series mostly up to 28.7 µM
Procedure, shortened: as §1

CP201 = assay: as above; details: P. falciparum in erythrocytes, SYBR Green DNA, 72 h; series mostly up to 28.7 µM
Procedure, shortened: as §1

CP203 = assay: as above; details: P. falciparum in erythrocytes, SYBR Green DNA, 72 h; series mostly up to 28.7 µM
Procedure, shortened: as §1

CP211 = assay: as above; details: P. falciparum in erythrocytes, SYBR Green DNA, 72 h; series mostly up to 28.7 µM
Procedure, shortened: as §1

CP215 = assay: as above; details: P. falciparum in erythrocytes, SYBR Green DNA, 72 h; series mostly up to 28.7 µM
Procedure, shortened: as §1

CP217 = assay: as above; details: P. falciparum in erythrocytes, SYBR Green DNA, 72 h; series mostly up to 28.7 µM
Procedure, shortened: as §1

CP237 = assay: as above; details: P. falciparum in erythrocytes, SYBR Green DNA, 72 h; series mostly up to 28.7 µM
Procedure, shortened: as §1

CP238 = assay: as above; details: P. falciparum in erythrocytes, SYBR Green DNA, 72 h; series mostly up to 28.7 µM
Procedure, shortened: as §1

CP247 = assay: as above; details: P. falciparum in erythrocytes, SYBR Green DNA, 72 h; series mostly up to 28.7 µM
Procedure, shortened: as §1

CP250 = assay: as above; details: P. falciparum in erythrocytes, SYBR Green DNA, 72 h; series mostly up to 28.7 µM
Procedure, shortened: as §1

CP252 = assay: as above; details: P. falciparum in erythrocytes, SYBR Green DNA, 72 h; series mostly up to 28.7 µM
Procedure, shortened: as §1

CP256 = assay: as above; details: P. falciparum in erythrocytes, SYBR Green DNA, 72 h; series mostly up to 28.7 µM
Procedure, shortened: as §1

CP260 = assay: as above; details: P. falciparum in erythrocytes, SYBR Green DNA, 72 h; series mostly up to 28.7 µM
Procedure, shortened: as §1

CP262 = assay: as above; details: P. falciparum in erythrocytes, SYBR Green DNA, 72 h; series mostly up to 28.7 µM
Procedure, shortened: as §1

CP265 = assay: as above; details: P. falciparum in erythrocytes, SYBR Green DNA, 72 h; series mostly up to 28.7 µM
Procedure, shortened: as §1

CP266 = assay: as above; details: P. falciparum in erythrocytes, SYBR Green DNA, 72 h; series mostly up to 28.7 µM
Procedure, shortened: as §1

CP268 = assay: as above; details: P. falciparum in erythrocytes, SYBR Green DNA, 72 h; series mostly up to 28.7 µM
Procedure, shortened: as §1

CP269 = assay: as above; details: P. falciparum in erythrocytes, SYBR Green DNA, 72 h; series mostly up to 28.7 µM
Procedure, shortened: as §1

CP286 = assay: as above; details: P. falciparum in erythrocytes, SYBR Green DNA, 72 h; series mostly up to 28.7 µM
Procedure, shortened: as §1

CP291 = assay: as above; details: P. falciparum in erythrocytes, SYBR Green DNA, 72 h; series mostly up to 28.7 µM
Procedure, shortened: as §1

CP297 = assay: as above; details: P. falciparum in erythrocytes, SYBR Green DNA, 72 h; series mostly up to 28.7 µM
Procedure, shortened: as §1

CP305 = assay: as above; details: P. falciparum in erythrocytes, SYBR Green DNA, 72 h; series mostly up to 28.7 µM
Procedure, shortened: as §1

CP315 = assay: as above; details: P. falciparum in erythrocytes, SYBR Green DNA, 72 h; series mostly up to 28.7 µM
Procedure, shortened: as §1

CP325 = assay: as above; details: P. falciparum in erythrocytes, SYBR Green DNA, 72 h; series mostly up to 28.7 µM
Procedure, shortened: as §1

CP329 = assay: as above; details: P. falciparum in erythrocytes, SYBR Green DNA, 72 h; series mostly up to 28.7 µM
Procedure, shortened: as §1

CP335 = assay: as above; details: P. falciparum in erythrocytes, SYBR Green DNA, 72 h; series mostly up to 28.7 µM
Procedure, shortened: as §1

DFO2036 = assay: as above; details: P. falciparum in erythrocytes, SYBR Green DNA, 72 h; series mostly up to 28.7 µM
Procedure, shortened: as §1

DIV14 = assay: as above; details: P. falciparum in erythrocytes, SYBR Green DNA, 72 h; series mostly up to 28.7 µM
Procedure, shortened: as §1

DIV17 = assay: as above; details: P. falciparum in erythrocytes, SYBR Green DNA, 72 h; series mostly up to 28.7 µM
Procedure, shortened: as §1

DIV30 = assay: as above; details: P. falciparum in erythrocytes, SYBR Green DNA, 72 h; series mostly up to 28.7 µM
Procedure, shortened: as §1

Dd2 = assay: as above; details: P. falciparum in erythrocytes, SYBR Green DNA, 72 h; series mostly up to 28.7 µM
Procedure, shortened: as §1

ECU = assay: as above; details: P. falciparum in erythrocytes, SYBR Green DNA, 72 h; series mostly up to 28.7 µM
Procedure, shortened: as §1

FAB9 = assay: as above; details: P. falciparum in erythrocytes, SYBR Green DNA, 72 h; series mostly up to 28.7 µM
Procedure, shortened: as §1

GB4 = assay: as above; details: P. falciparum in erythrocytes, SYBR Green DNA, 72 h; series mostly up to 28.7 µM
Procedure, shortened: as §1

HB3 = assay: as above; details: P. falciparum in erythrocytes, SYBR Green DNA, 72 h; series mostly up to 28.7 µM
Procedure, shortened: as §1

ICS = assay: as above; details: P. falciparum in erythrocytes, SYBR Green DNA, 72 h; series mostly up to 28.7 µM
Procedure, shortened: as §1

JCK = assay: as above; details: P. falciparum in erythrocytes, SYBR Green DNA, 72 h; series mostly up to 28.7 µM
Procedure, shortened: as §1

N140 = assay: as above; details: P. falciparum in erythrocytes, SYBR Green DNA, 72 h; series mostly up to 28.7 µM
Procedure, shortened: as §1

P93_24 = assay: as above; details: P. falciparum in erythrocytes, SYBR Green DNA, 72 h; series mostly up to 28.7 µM
Procedure, shortened: as §1

P94_40 = assay: as above; details: P. falciparum in erythrocytes, SYBR Green DNA, 72 h; series mostly up to 28.7 µM
Procedure, shortened: as §1

PAD = assay: as above; details: P. falciparum in erythrocytes, SYBR Green DNA, 72 h; series mostly up to 28.7 µM
Procedure, shortened: as §1

PC15 = assay: as above; details: P. falciparum in erythrocytes, SYBR Green DNA, 72 h; series mostly up to 28.7 µM
Procedure, shortened: as §1

PC26 = assay: as above; details: P. falciparum in erythrocytes, SYBR Green DNA, 72 h; series mostly up to 28.7 µM
Procedure, shortened: as §1

PC49 = assay: as above; details: P. falciparum in erythrocytes, SYBR Green DNA, 72 h; series mostly up to 28.7 µM
Procedure, shortened: as §1

SC27B = assay: as above; details: P. falciparum in erythrocytes, SYBR Green DNA, 72 h; series mostly up to 28.7 µM
Procedure, shortened: as §1

TAB109 = assay: as above; details: P. falciparum in erythrocytes, SYBR Green DNA, 72 h; series mostly up to 28.7 µM
Procedure, shortened: as §1

TAB113 = assay: as above; details: P. falciparum in erythrocytes, SYBR Green DNA, 72 h; series mostly up to 28.7 µM
Procedure, shortened: as §1

TAB165 = assay: as above; details: P. falciparum in erythrocytes, SYBR Green DNA, 72 h; series mostly up to 28.7 µM
Procedure, shortened: as §1

W2 = assay: as above; details: P. falciparum in erythrocytes, SYBR Green DNA, 72 h; series mostly up to 28.7 µM
Procedure, shortened: as §1

Chain of ATP-dependent 6-phosphofructokinase (Trypanosoma brucei brucei) (O15648 whole entry, looked up): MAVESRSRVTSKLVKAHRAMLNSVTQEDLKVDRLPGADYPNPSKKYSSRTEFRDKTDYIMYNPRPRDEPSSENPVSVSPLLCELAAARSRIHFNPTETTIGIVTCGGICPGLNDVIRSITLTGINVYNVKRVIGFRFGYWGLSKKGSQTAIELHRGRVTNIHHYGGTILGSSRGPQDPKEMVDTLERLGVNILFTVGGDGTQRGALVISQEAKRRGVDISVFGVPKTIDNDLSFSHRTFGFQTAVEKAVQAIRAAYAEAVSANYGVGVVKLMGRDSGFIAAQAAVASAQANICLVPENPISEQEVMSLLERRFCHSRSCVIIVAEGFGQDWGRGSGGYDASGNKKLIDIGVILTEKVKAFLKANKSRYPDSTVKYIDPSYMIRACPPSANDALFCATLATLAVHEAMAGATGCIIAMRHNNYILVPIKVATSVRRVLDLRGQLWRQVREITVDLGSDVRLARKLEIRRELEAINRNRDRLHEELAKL
Chain of Luciferin 4-monooxygenase (Photinus pyralis) (P08659 whole entry, looked up): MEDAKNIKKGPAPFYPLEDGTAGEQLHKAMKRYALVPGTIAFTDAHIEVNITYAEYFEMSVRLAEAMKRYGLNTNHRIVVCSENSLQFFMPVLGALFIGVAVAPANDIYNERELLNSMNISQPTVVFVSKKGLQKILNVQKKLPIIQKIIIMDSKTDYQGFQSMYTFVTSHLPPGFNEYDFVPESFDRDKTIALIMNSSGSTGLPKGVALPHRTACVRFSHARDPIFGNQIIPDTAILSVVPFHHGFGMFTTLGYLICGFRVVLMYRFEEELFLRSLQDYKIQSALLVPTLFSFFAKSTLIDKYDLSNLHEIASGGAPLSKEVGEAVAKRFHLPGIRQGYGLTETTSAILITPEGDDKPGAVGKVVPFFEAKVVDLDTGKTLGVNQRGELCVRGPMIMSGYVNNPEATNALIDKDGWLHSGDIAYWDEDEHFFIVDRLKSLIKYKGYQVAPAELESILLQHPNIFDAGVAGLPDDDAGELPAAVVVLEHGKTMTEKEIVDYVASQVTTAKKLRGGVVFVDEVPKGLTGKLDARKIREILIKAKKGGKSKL
Chain of Ubiquitin carboxyl-terminal hydrolase 1 (Homo sapiens) (O94782 whole entry, looked up): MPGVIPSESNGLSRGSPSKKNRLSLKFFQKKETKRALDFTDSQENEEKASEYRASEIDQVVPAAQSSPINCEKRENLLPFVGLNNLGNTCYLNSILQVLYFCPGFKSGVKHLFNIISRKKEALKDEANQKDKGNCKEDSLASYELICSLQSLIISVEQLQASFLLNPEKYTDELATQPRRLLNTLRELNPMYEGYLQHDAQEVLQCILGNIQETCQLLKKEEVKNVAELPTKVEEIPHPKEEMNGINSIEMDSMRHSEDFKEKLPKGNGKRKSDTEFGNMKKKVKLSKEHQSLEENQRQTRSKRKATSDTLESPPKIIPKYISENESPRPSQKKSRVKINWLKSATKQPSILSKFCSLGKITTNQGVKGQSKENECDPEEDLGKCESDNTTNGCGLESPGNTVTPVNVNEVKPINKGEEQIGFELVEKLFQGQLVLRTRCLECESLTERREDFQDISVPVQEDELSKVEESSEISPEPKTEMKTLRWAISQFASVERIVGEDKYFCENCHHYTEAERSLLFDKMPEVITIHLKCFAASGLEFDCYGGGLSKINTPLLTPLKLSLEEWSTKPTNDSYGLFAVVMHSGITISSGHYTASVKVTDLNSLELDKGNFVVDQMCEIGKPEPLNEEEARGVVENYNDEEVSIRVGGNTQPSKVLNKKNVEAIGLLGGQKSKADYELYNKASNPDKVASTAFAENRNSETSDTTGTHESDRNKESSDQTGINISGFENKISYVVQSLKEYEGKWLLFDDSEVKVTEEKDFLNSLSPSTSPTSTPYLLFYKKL

CC(=O)NC[C@@H]1CN(c2ccc(N3CCOCC3)c(F)c2)C(=O)O1
inactive: Potency [1] | Potency [2] | Potency [3] | Potency [4] | Potency [5] | Potency [6] | activity, negative = inhibition ([7]; parasite line A) -12.2% | activity, negative = inhibition ([7]; parasite line B) -9.57% | Potency (3D7) | Potency (7G8) | Potency (AA1029) | Potency (AS120) | Potency (ATS189) | Potency (ATS95) | Potency (C2A) | Potency (CP185) | Potency (CP191) | Potency (CP192) | Potency (CP194) | Potency (CP201) | Potency (CP203) | Potency (CP211) | Potency (CP215) | Potency (CP217) | Potency (CP237) | Potency (CP238) | Potency (CP247) | Potency (CP250) | Potency (CP252) | Potency (CP256) | Potency (CP260) | Potency (CP262) | Potency (CP265) | Potency (CP266) | Potency (CP268) | Potency (CP269) | Potency (CP286) | Potency (CP291) | Potency (CP297) | Potency (CP305) | Potency (CP315) | Potency (CP325) | Potency (CP329) | Potency (CP335) | Potency (DFO2036) | Potency (DIV14) | Potency (DIV17) | Potency (DIV30) | Potency (Dd2) | Potency (ECU) | Potency (FAB9) | Potency (GB4) | Potency (HB3) | Potency (ICS) | Potency (JCK) | Potency (N140) | Potency (P93_24) | Potency (P94_40) | Potency (PAD) | Potency (PC15) | Potency (PC26) | Potency (PC49) | Potency (SC27B) | Potency (TAB109) | Potency (TAB113) | Potency (TAB165) | Potency (W2)
